Test results reported in PubChem BioAssay (Tox21).
Results filed as inconclusive are left out. Where a call stands in place of a potency, no number is given. Active and inactive are the calls of the source. Calls come from the whole dose curve; as a rule, active = well fitted cell-killing curve with a large enough effect in the repeat runs; inconclusive = weak or mixed curves, or effect the other way; inactive = flat fitted curve, though single readings scatter.

experiment: qHTS assay to identify small molecule antagonists of the androgen receptor (AR) signaling pathway using the MDA cell line - cell viability counter screen (AID 743041; note: nearly all actives have a fitted effect of over 45% in size); conditions: MDA-kb2 viability, CellTiter-Fluor, 16 h, cells co-treated with R1881 androgen agonist; series mostly up to 70.3 µM
Description: National Center for Advancing Translational Sciences [NCATS]
NIH Chemical Genomics Center [NCGC]
U.S. Environmental Protection Agency [EPA]
National Institutes of Environmental Health Sciences [NIEHS]
National Toxicology Program [NTP]
U.S. Food and Drug Administration [FDA]
Androgen receptor (AR), a nuclear hormone receptor, plays a critical role in AR-dependent prostate cancer and other androgen related diseases. Endocrine disrupting chemicals (EDCs) and their interactions with steroid hormone receptors like AR may cause disruption of normal endocrine function as well as interfere with metabolic homeostasis, reproduction, developmental and behavioral functions. To identify the compounds that inhibit AR signaling, MDA-kb2 AR-luc cell line (from ATCC, deposited by Wilson et al.) was used to screen the Tox21 10K compound library. MDA-kb2 AR-luc cell line is human breast carcinoma cell line that was stably transfected with a luciferase reporter gene under control of the MMTV promoter containing response elements for both androgen receptor (AR) and glucocorticoid receptor (GR). The cytotoxicity of the Tox21 compound library against the MDA-kb2 AR-luc cell line was tested in parallel by measuring the cell viability using CellTiter-Fluor assay (Promega, Madison, WI) in the same wells.
Tox21 Assay Protocol Summary:
MDA-kb2 AR-luc cells were dispensed at 3,000 cells/4 uL/well of culture medium into white wall/solid-bottom 1536-well plates using a Multidrop Combi (ThermoFisher Scientific, Waltham, MA) dispenser. After the assay plates were incubated at a 37C and 0% CO2 for 5 hr, 23 nL of compounds dissolved in DMSO, positive controls or DMSO only was transferred to the assay plate by a Pintool station (Kalypsys, San Diego, CA), followed by addition of 1 uL of agonist (R1881) in culture medium using a Bioraptr Flying Reagent Dispenser (FRD) workstation (Beckman Coulter, Indianapolis, IN, USA). The plates were incubated at a 37C and 0% CO2 for 16 h. After 15.5 h incubation, 1uL of CellTiter-Fluor reagent (Promega) was added using a Bioraptr FRD to each plate for measuring cytotoxicity. The fluorescence intensity was quantified on a ViewLux plate reader (PerkinElmer, Shelton, CT) following 30 min incubation at 37C and 0% CO2.

Row | SMILES | Potency
1 | CCOC(=O)OC(C)OC1=C(C(=O)Nc2ccccn2)N(C)S(=O)(=O)c2ccccc21 (stereo not given) | inactive
2 | CN1CCN(c2cc3c(nn2)Oc2ccccc2N3C)CC1 | inactive
3 | CCN(Cc1ccccc1)c1ccccc1 | inactive
4 | CC(=O)c1ccccc1[N+](=O)[O-] | inactive
5 | FB(F)F | inactive
6 | c1coc(CNc2ncnc3nc[nH]c23)c1 | inactive
7 | CC(C)(C)c1ccc(-c2ccc(C(C)(C)C)cc2)cc1 | inactive
8 | NC(=O)N[C@@H](CCC(=O)O)C(=O)O | inactive
9 | Cc1ccc(C(=O)c2ccc(CC(=O)O)n2C)cc1 | inactive
10 | CN(C)CCCN(C)CCCN(C)C | inactive
11 | CC(=O)O[C@@]12CO[C@@H]1C[C@H](O)[C@@]1(C)C(=O)[C@H](O)C3=C(C)[C@@H](OC(=O)[C@H](O)[C@@H](NC(=O)OC(C)(C)C)c4ccccc4)C[C@@](O)([C@@H](OC(=O)c4ccccc4)[C@H]21)C3(C)C | inactive
12 | NS(=O)(=O)Cc1noc2ccccc12 | inactive
13 | CN1[C@@H]2CC[C@H]1CC(OC(=O)C(O)c1ccccc1)C2 (stereo not given in full) | inactive
14 | CC(COc1ccccc1)NN (stereo not given) | inactive
15 | CC(=O)Oc1cccc(C)c1 | inactive
16 | O=S(=O)(O)c1cccc2c(S(=O)(=O)O)cccc12 | inactive
17 | Cc1ccc(C(=O)Nc2ccc(S(=O)(=O)O)c3cc(S(=O)(=O)O)cc(S(=O)(=O)O)c23)cc1NC(=O)c1cccc(NC(=O)Nc2cccc(C(=O)Nc3cc(C(=O)Nc4ccc(S(=O)(=O)O)c5cc(S(=O)(=O)O)cc(S(=O)(=O)O)c45)ccc3C)c2)c1 | inactive
18 | C[N+](C)(CCOc1ccccc1)Cc1cccs1 | inactive
19 | CC1OC1C1CCC2(C)OC2C1 (stereo not given) | inactive
20 | CC(C)(C)C(=O)Oc1ccc(S(=O)(=O)Nc2ccccc2C(=O)NCC(=O)O)cc1 | inactive

Row | SMILES | Potency
21 | C=CC(=O)OCCCl | inactive
22 | COc1cc(C(=O)NCc2ccc(OCCN(C)C)cc2)cc(OC)c1OC | inactive
23 | Cc1c(N)c(=O)n(-c2ccccc2)n1C | inactive
24 | CCCC(C)C(=O)OCC (stereo not given) | inactive
25 | c1ccc(CCc2ccccc2)cc1 | inactive
26 | CCOC(=O)c1cnc2c(cnn2CC)c1NN=C(C)C | inactive
27 | CCOCC(C)O (stereo not given) | inactive
28 | C[C@@H]1C[C@H]2[C@@H]3C[C@H](F)C4=CC(=O)C(Cl)=C[C@]4(C)[C@@]3(F)[C@@H](O)C[C@]2(C)[C@@]1(O)C(=O)CO | inactive
29 | O=C(O)CNC(=O)c1ccc(CO)o1 | inactive
30 | Cc1ncc([C@@H](CCCCCCc2ccc3c(n2)NCCC3)CC(=O)O)cn1 | inactive
31 | CCN(C=O)CC | inactive
32 | Cc1ncc(COP(=O)(O)O)c(C=O)c1O | inactive
33 | C=C[Si](OC(C)=O)(OC(C)=O)OC(C)=O | inactive
34 | CC(N)C12CC3CC(CC(C3)C1)C2 (stereo not given) | inactive
35 | CCCCCC(=O)OCCc1ccccc1 | inactive
36 | CC(C)=CCC/C(C)=C/C#N | inactive
37 | CCCCc1nc(Cl)c(CO)n1Cc1ccc(-c2ccccc2-c2nn[nH]n2)cc1 | inactive
38 | CC1(C)[C@@H]2CC[C@@]1(C)[C@H](O)C2 | inactive
39 | CCC1C(=O)OCC1Cc1cncn1C (stereo not given) | inactive
40 | Nc1ccn([C@@H]2O[C@H](CO)[C@@H](O)[C@@H]2O)c(=O)n1 | inactive
